IL-1B inflam inh: inflammasome signaling inhibition, IL-1 beta readout; THP-1 LPS/ATP IL-1B secretion, AlphaLISA, 16 h; stronger effect = lower value; activity change, % at 57.5 µM; hit rate 4.7% among 360,000; in the data active = activity change below about -50%; inconclusive = mostly about -30% to -49%
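THP-1 cells pretreated 1 hr with compounds (up to 57.5 uM final), then stimulated with LPS (250 ng/mL final) plus ATP (1.25 mM final); secreted IL-1B measured by AlphaLISA after 16 hr, decreased signal indicating inhibition.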
DT40 TDP1 CPT: DT40-hTDP1 cell growth loss with CPT; chicken DT40 Tdp1-/-;hTDP1 cells + 20 nM CPT, ATP luminescence, 48 h; Potency, µM (top dose mostly 46.2 µM), for inactives: top-dose activity change, negative = growth inhibition, hits mostly inhibitors; hit rate 12% among 420,000; note: potency is the fitted concentration of half-maximal effect; nearly all actives have a fitted effect of over 55% in size
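Chicken DT40 Tdp1-/- cells complemented with human TDP1, 400 cells/well, exposed to compounds plus 20 nM camptothecin for at least 48 h at 37 C; viability read as ATP content by CellTiter-Glo luminescence.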
HT1080 IDH1KD tx: HT-1080 IDH1 knockdown cell toxicity (counter line) | hit rate 2% among 360,000 | Potency, µM (series often up to 46.1 µM), for inactives: at the highest dose activity, negative = toxicity, usual class: cytotoxic | HT-1080 IDH1 knockdown viability, ATP luminescence, 48 h;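 note: potency is the fitted concentration of half-maximal effect; 0% = DMSO wells and -100% = cell-free medium wells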
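HT-1080-IDH1KD cells (IDH1 knocked down), 750/well in RPMI with 5% FBS, treated with compound 48 h at 37 degrees C. Viability by CellTiter-Glo luminescence, normalised to DMSO and no-cell wells; concentration-response curves classed.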
DT40 TDP1 no CPT: qHTS for Inhibitors of human tyrosyl-DNA phosphodiesterase 1 (TDP1): qHTS in cells in absence of CPT; DT40 Tdp1-/- hTDP1 cells, no CPT, ATP luminescence, 48 h; Potency, µM (series often up to 46.2 µM), for the others: top-dose activity change, negative = growth inhibition, hits mostly inhibitors; hit rate 15% among 420,000; note: potency is the fitted concentration of half-maximal effect; nearly all actives have a fitted effect of over 55% in size
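DT40 Tdp1-/-;hTDP1 cells, no CPT (DMSO vehicle only), 400 cells/well; compounds pin-transferred; ≥48 hr, 37 °C; CellTiter-Glo 30 min RT dark, luminescence read.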
HT1080NT lethal: kills 2HG-producing HT-1080-NT fibrosarcoma cells; hit rate 1.6% among 360,000; AID 686970; HT-1080-NT fibrosarcoma viability, CellTiter-Glo ATP luminescence, 48 h; Potency, µM (titrated, usually from 46.1 µM), without a hit: top-dose activity, negative = less viability, usual class: cytotoxic;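 note: NT is the 2HG producing partner of a matched IDH1 knockdown line; potency is the fitted concentration of half-maximal effect; 0% = DMSO-treated cells and -100% = media-only wells without cells; nearly all actives have a fitted effect of over 55% in size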
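Luminescent CellTiter-Glo readout after 48 hours of compound exposure at 37 degrees C defined viability of HT-1080-NT cells. Activity was normalized to DMSO wells and cell-free media wells; concentration-response curves were fitted and assigned curve classes.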
The depositor's hits bear a star; ? = inconclusive; / = not tested or not shown; [ ] = another dose, or the depositor's remark. Only some compounds are listed: those with a hit (about 19% of all), similar ones and a draw of the others. Unless noted, calls come from the whole dose curve; as a rule, active = well fitted curve in the direction sought with a large enough effect; inconclusive = small, poorly fitted or top-dose-only effect, or another doubt; inactive = no such curve, though single readings can be large; an effect the other way counts as inactive or inconclusive. Unless noted, % is set by controls: 0 for no effect and ±100 for the full control effect.

SMILES	IL-1B inflam inh	DT40 TDP1 CPT	HT1080 IDH1KD tx	DT40 TDP1 no CPT	HT1080NT lethal
CCOc1cc(/C=C2/COc3ccccc3C2=O)ccc1OCC(=O)N(C)C	-16	?	?	?	?
Clc1ccccc1Nc1ncnc2c1nc1n2CCCCC1	/	8.2µM*	/	?	/
Cc1cc(N2CCN(Cc3cn(C)nc3-c3ccccc3F)CC2)cc(C)n1	?	5.8µM*	?	5.8µM*	?
O=C(NCCc1nnc2n1CCN(Cc1c(F)cccc1F)CC2)c1ccc(F)cc1	/	10%	/	-10%	/
COc1ccc(Oc2ncc3nc(C)c(=O)n(Cc4ccc(F)cc4)c3n2)cc1	/	?	/	21µM*	/
CC1O[C@@H](O[C@@H]2C(O)C[C@H](O[C@@H]3C(O)C[C@@H](OC4CC[C@@]5(C)C6CC(O)[C@@]7(C)C(C8=CC(=O)OC8)CC[C@@]7(O)C6CC[C@@H]5C4)OC3C)OC2C)CC(O)[C@H]1O (stereo partly drawn)	/	3.3µM*	/	1.8µM*	/
C/C(N)=C(/C#N)C(=O)CSc1nc2ccccc2c(=O)n1CCCOC(C)C	?	?	16%	23µM*	1%
Cc1ccc(S(=O)(=O)NNC(=S)NC(=O)c2ccc([N+](=O)[O-])cc2)cc1	15	1%	-2%	3%	-2%
CCCCNC1=CC(=O)C(NCCCC)=CC1=O	-1	23µM*	-17%	16µM*	-22%
CN1/C(=C/C=N/NC(=O)c2ccc([N+](=O)[O-])cc2)C(C)(C)c2ccccc21	1	?	7%	11%	11%
Cc1ccc2c(c1)cc(C(=O)NCc1ccccc1C)n2C	/	-17%	/	-25%	/
CCCC(=O)N(C)c1ccc(/C=C2\C=Cc3ccccc32)cc1	/	3.2µM*	/	2.2µM*	/
Cc1csc(Nc2ccccc2C(F)(F)F)n1	32	-3%	-6%	?	-11%
CCOC(=O)c1c(C)oc2ncnc(Nc3ccc(CC)cc3)c12	/	9%	/	?	/
O=C1CC(c2ccco2)CC(O)=C1C=Nc1ccccc1-c1ccccc1 (stereo not drawn)	-29	18µM*	-16%	?	-22%
CC(=O)Cn1cnc2c(cnn2-c2ccc(F)cc2)c1=O	7	-45%	5%	-54%	1%
C/C(=N\NC(=O)c1ccccc1O)c1ccc(Br)s1	-10	15µM*	15µM*	?	?
O=C(COC(=O)CN1C(=O)C2CCCCC2C1=O)Nc1c(Cl)cccc1Cl (stereo not drawn)	15	?	4%	-1%	1%[9.24 µM]
CN(CC(=O)Nc1c(Cl)cccc1Cl)C(=O)Cc1cccs1	0	-18%	9%	14%	1%
CCOC(=O)c1sc2nc(C)n(CC(=O)Nc3cccc(Cl)c3)c(=O)c2c1C	/	?	/	-11%	/
COC(=O)C(CC(C)C)NC(=O)C(Cc1ccccc1)NC(=O)C1CCCN1C(=O)OC(C)(C)C (stereo not drawn)	-71*	-2%	-1%	8%	2%
O=C(NNC(=O)c1ccccc1O)c1ccc(Cl)c(S(=O)(=O)N2CCCCC2)c1	87	?	-19%	?	?
CN(C)S(=O)(=O)c1ccc(NC(=O)CSc2nnnn2C)cc1	-11	6%	17%	13%	15%
O=C(CCCc1c[nH]c2ccccc12)NCC1COc2ccccc2O1 (stereo not drawn)	-25	-1%	-10%	?	-16%
CC1C(c2ccccc2)OCCN1C(=S)NC(=O)c1ccccc1 (stereo not drawn)	39	-20%	10%	5%	2%
SMILES	IL-1B inflam inh	DT40 TDP1 CPT	HT1080 IDH1KD tx	DT40 TDP1 no CPT	HT1080NT lethal
CC(C)(O)C#Cc1ccc([C@@H]2C[C@H]3CN(c4ccccc4)C(=O)[C@]34CCCN24)s1	-72*	-24%	?	?	-23%
CCOC(=O)c1ccc(S(=O)(=O)N2CCN(C(C)=O)CC2)cc1	52	-2%	1%	-6%	13%
O=C(CSc1cccc(C(F)(F)F)c1)N1CCN(S(=O)(=O)c2ccccc2)CC1	-55*	?	-13%	?	-7%
O=C1NC[C@@H](c2ccccc2)OC(=O)[C@H](Cc2ccc(F)cc2)C/C=C\C[C@@H]1CC(=O)N(CCO)Cc1ccccc1	?	?	?	23µM*	-28%
COc1cc(SC)ccc1C(=O)Nc1ccncc1	?	16µM*	-3%	13µM*	12%
COc1cccc(NC(=O)CN(C)C(=O)c2ccc(-c3ccc(Cl)cc3)o2)c1	-24	?	-19%	?	-10%

Assay outcomes as filed in PubChem BioAssay.
